The text below walks through data of PubChem BioAssay (Tox21).

Results filed as inconclusive are left out. Values without a mark were called inactive. Active and inactive are the calls of the source. Unless noted, calls follow the shape of the dose curve; as a rule, active = well fitted curve in the direction sought with a large enough effect in the repeat runs; inconclusive = weak or mixed curves; inactive = no such curve, though single readings can be large; an effect the other way counts as inactive or inconclusive.

Assay [1] in a line: qHTS assay to identify small molecule agonists of the RXR signaling pathway - cell viability counter screen (AID 1159529).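 Also: HEK 293T cells carrying an RXR-alpha UAS beta-lactamase reporter; series mostly up to about 77 µM; nearly all actives have a fitted effect of over 50% in size.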 A digest of the protocol:
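Counter screen: CellTiter-Glo luminescence. Cells: RXR-alpha-UAS-bla HEK 293T. Medium: 2% charcoal-stripped FBS. Treatment: 16 h, 37 C. Reagent incubation: 30 min, RT.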
Background: In qHTS, concentration-response curves come from the screen itself.

The nature of assay [2]: qHTS assay to identify small molecule antagonists of the retinoid acid receptor (RAR) signaling pathway - cell viability counter screen (AID 1159551). Also: nearly all actives have a fitted effect of over 35% in size. The gist of the method:
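Measured by luminescent ATP detection, viability reflects C3RL4 cells treated 6 h at 37 C with test chemicals in the presence of 1 uM (final) retinol.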

A short description of assay [3]: qHTS assay to identify small molecule antagonists of the estrogen related receptor (ERR) signaling pathway from Tox21 library - cell viability counter screen (AID 1224834). Also: nearly all actives have a fitted effect of over 30% in size. A digest of the protocol:
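Seeded ERR cells were rested 6 h at 37 C/5% CO2 before compounds, positive and negative controls or DMSO were added. Incubation continued for 17.5 h, and viability was then quantified by CellTiter-Fluor fluorescence.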

Assay [4] has as its target Luciferin 4-monooxygenase (Photinus pyralis) (UniProt P08659). Put plainly: qHTS assay to identify small molecule inhibitors of firefly luciferase (AID 1224835). Also: nearly all actives have a fitted effect of over 25% in size. Also: potency is read from the fitted curve at half-maximal effect. As to activity change, negative = inhibition: series mostly up to about 120 µM. The gist of the method: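 Inhibition of purified Photinus luciferase is measured by luminescence. Substrate levels (D-luciferin, ATP) sit at their KM values. Each compound is tested in a concentration series.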

A short description of assay [5]: qHTS assay to identify small molecule agonists of the constitutive androstane receptor (CAR) signaling pathway - cell viability counter screen (AID 1224836). Also: series mostly up to about 92 µM; nearly all actives have a fitted effect of over 45% in size. A digest of the protocol:
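Double-stable HepG2 hepatoma cells (hCAR plus CYP2B6-2.2kb) are treated for 23 h at 37 C with test compounds in 15-point concentration series. PK11195 at 0.75 uM final is co-added. Cell viability is quantified by CellTiter-Fluor.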

The nature of assay [6]: qHTS assay to identify small molecule antagonists of the constitutive androstane receptor (CAR) signaling pathway - cell viability counter screen (AID 1224837). Also: series mostly up to about 92 µM; nearly all actives have a fitted effect of over 45% in size. The gist of the method: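 To flag cytotoxic false antagonists, HepG2 hCAR/CYP2B6-2.2kb cells were treated 23 hr with 15-concentration compound series and 50 nM CITCO at 37 C/5% CO2; CellTiter-Fluor fluorescence was the measured end point.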

Assay [7] has as its target Nuclear receptor subfamily 1 group I member 3 (Homo sapiens) (UniProt Q14994). As to the kind of experiment: qHTS assay to identify small molecule antagonists of the constitutive androstane receptor (CAR) signaling pathway (AID 1224838).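 Also: HepG2 cells stably expressing hCAR with CYP2B6 luciferase reporter stimulated by CITCO; nearly all actives have a fitted effect of over 40% in size.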 Also: potency is read from the fitted curve at half-maximal effect. A digest of the protocol:
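Human hepatoma HepG2 cells expressing hCAR and a CYP2B6 promoter (2.2 kb) luciferase construct; compound titration (15 points) with 50 nM CITCO final, 24 h at 37 C/5% CO2; luminescence via ONE-Glo after 30 min at room temperature.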

Assay [8] shares this target. Put plainly: qHTS assay to identify small molecule agonists of the constitutive androstane receptor (CAR) signaling pathway (AID 1224839). Also: nearly all actives have a fitted effect of over 15% in size. Also: potency is read from the fitted curve at half-maximal effect.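 As to activation: HepG2 cells stably carrying human CAR and a CYP2B6 luciferase reporter; series mostly up to about 92 µM.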 The gist of the method: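 Readout: firefly luciferase luminescence via ONE-Glo. System: HepG2 double-stable for hCAR and CYP2B6-2.2kb. Conditions: 15-point compound titration, PK11195 at 0.75 uM final, 24 h incubation.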
Assay [9] is described as follows: qHTS assay to identify small molecule antagonists of the estrogen related receptor signaling pathway with the pleiotropic PPARgamma coactivator (PGC) from Tox21 10K library - cell viability counter screen (AID 1224840; active = well fitted cell-killing curve with a large enough effect in the repeat runs, not every such curve was filed as active; also: nearly all actives have a fitted effect of over 40% in size). The gist of the method: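 Seeded PGC/ERR cells (2,000/well, 6 h, 37 C/5% CO2) get compound by pin tool; 17.5 h incubation at 37 C; CellTiter-Fluor added, 30 min, fluorescence measured.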

Assay [10] in a line: qHTS assay to identify small molecule antagonists of the estrogen related receptor signaling pathway with the pleiotropic PPARgamma coactivator (PGC) from Tox21 10K library (AID 1224841; call rule not given here; also: series mostly up to about 92 µM; actives are mostly falling curves and most rising ones were filed inactive; nearly all actives have a fitted effect of over 50% in size). A digest of the protocol: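 Test chemicals dissolved in DMSO were applied to pre-incubated (6 h) PGC/ERR cells at 2,000 cells/well for an 18 h, 37 C treatment; reporter luminescence was then read using One-Glo.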

Assay [11] is described as follows: qHTS assay to identify small molecule agonists of the estrogen related receptor signaling pathway with the pleiotropic PPARgamma coactivator (PGC) from Tox21 10K library (AID 1224842). Also: nearly all actives have a fitted effect of over 15% in size. Also: potency is read from the fitted curve at half-maximal effect. A digest of the protocol: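 Luminescence from One-Glo (30 min, room temperature) measured after PGC/ERR cells had 18 h at 37 C with pinned compound (23 nL in DMSO). Cells had been seeded at 2,000 per well and pre-incubated 6 h.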

Assay [12] in a line: qHTS assay to identify small molecule antagonists of the retinoic acid receptor (RAR) signaling pathway (AID 1159552; also: nearly all actives have a fitted effect of over 50% in size). A digest of the protocol: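 Antagonism of retinol-induced RARE reporter activity was measured in C3RL4 cells. Exposure to compounds and 1 uM final retinol lasted 6 hr at 37 C, with luminescence as endpoint.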
Assay [13] can be described thus: qHTS assay to identify small molecule agonists of the retinoic acid receptor (RAR) signaling pathway (AID 1159553). A digest of the protocol:
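6 hr compound exposure (DMSO vehicle) of overnight-plated C3RL4 RARE-luc cells at 37 C; luminescence quantified after 30 min RT with luciferase reagent.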
% is scaled to controls: 0 for no effect and ±100 for the full control effect.

Chain of Nuclear receptor subfamily 1 group I member 3 (Homo sapiens) (Q14994 whole entry, looked up): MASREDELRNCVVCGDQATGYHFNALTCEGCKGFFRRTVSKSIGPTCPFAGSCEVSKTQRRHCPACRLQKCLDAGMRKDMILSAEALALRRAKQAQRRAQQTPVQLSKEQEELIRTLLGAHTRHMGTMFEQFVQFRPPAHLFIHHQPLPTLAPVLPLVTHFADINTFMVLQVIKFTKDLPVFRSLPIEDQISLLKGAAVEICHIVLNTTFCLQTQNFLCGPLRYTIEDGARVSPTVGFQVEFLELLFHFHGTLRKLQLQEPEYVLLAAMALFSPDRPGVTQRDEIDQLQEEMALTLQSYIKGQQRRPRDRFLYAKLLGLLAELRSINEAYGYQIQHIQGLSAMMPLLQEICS
Chain of Luciferin 4-monooxygenase (Photinus pyralis) (P08659 whole entry, looked up): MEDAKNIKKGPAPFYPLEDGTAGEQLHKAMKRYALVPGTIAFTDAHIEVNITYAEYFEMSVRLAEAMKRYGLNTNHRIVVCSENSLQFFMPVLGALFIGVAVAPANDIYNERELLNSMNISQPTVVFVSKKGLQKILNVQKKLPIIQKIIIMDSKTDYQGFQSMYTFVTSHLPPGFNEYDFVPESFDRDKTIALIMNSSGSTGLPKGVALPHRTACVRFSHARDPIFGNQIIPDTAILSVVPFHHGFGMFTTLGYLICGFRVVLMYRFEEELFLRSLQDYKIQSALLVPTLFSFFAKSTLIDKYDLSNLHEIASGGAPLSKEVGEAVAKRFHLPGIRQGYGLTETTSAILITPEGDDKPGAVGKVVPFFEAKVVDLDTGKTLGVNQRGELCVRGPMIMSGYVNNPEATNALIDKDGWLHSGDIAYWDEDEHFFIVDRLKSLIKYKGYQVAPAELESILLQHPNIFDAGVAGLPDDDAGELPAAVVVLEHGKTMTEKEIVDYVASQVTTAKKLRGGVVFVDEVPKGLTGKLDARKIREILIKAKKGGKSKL

For the molecule `C[Si](C)(C)O[Si](C)(C)O[Si](C)(C)C`, the Potency result in assay [1], in [3], in assay [4], in assay [5], in assay [6] and in [7] was “inactive” in each case. For the same molecule, the Potency entry in [8] and in assay [9] was “inactive” throughout. The molecule was classed as inactive in assay [2].
In the case of `FC(F)(Cl)C(F)(Cl)Cl`, the Potency entry in [1], in assay [3], in assay [4], in assay [5], in assay [6] and in [7] was “inactive” throughout. Also, the Potency entry in assay [8] and in assay [9] was “inactive” each time. In addition, the molecule was called inactive in [2].
In the case of `CC1(C)CC(=O)CC(C)(C)N1`, the Potency result in assay [1], in [3], in [4], in [5], in assay [6] and in assay [9] was “inactive” throughout. Also, in assay [2], the call was inactive.
`CCCCCCCCCCCCN1CCOCC1`: the Potency entry in assay [1], in [3], in assay [4], in assay [5], in [6] and in assay [7] was “inactive” in each case. The Potency entry in assay [8] and in [10] was “inactive” in each case. For the same molecule, in assay [2], the molecule was classed as inactive.
As to `O=C(O)c1ccc2cc(O)ccc2c1`, the Potency result in assay [1], in [3], in assay [5], in [6], in [7] and in [8] was “inactive” each time. The Potency result in [9] was “inactive”. The result in assay [2] was inactive. The Potency in assay [4] was 62.4 µM (active).
Turning to `COc1ccc(C(=O)c2ccc(C)cc2)c(O)c1`, the Potency entry in [1], in [3], in assay [5], in assay [6], in assay [7] and in [9] was “inactive” each time. Besides, the Potency result in [10] was “inactive”. In addition, in [2], the call was inactive. Besides, the Potency in assay [4] was 11.4 µM (active); in assay [8], 27.6 µM (active); in assay [11] it was 7.78 µM (active).
Regarding `CC/C=C/CCO`, the Potency result in assay [1], in [3], in [4], in assay [5], in [6] and in assay [9] was “inactive” each time. Besides, the Potency result in [10] and in assay [11] was “inactive” throughout. Moreover, the call in assay [2] was inactive.
For `CCOc1ccc(NC(C)=O)cc1N`, the Potency entry in assay [1], in assay [3], in assay [4], in [5], in [6] and in assay [7] was “inactive” throughout. For the same molecule, the Potency entry in assay [9] and in assay [10] was “inactive” each time. Moreover, in assay [2], the outcome was inactive.
In the case of `C=Cc1ccc(C=C)cc1`, the Potency result in [1], in assay [3], in [4], in assay [5], in assay [6] and in assay [9] was “inactive” in each case. Moreover, the molecule was classed as inactive in assay [2].
As to `C/C(=C\C(C)CC(C)CC(C)C)C1CC(=O)OC1=O` (stereo not given), the Potency result in assay [1], in [3], in [5], in assay [6] and in [9] was “inactive” throughout. Also, the call in assay [2] was inactive. For the same molecule, the Potency in assay [4] was 89.4 µM (active).
On to `O=C(O)CNc1ccccc1`, for which the Potency entry in assay [1], in assay [3], in assay [4], in [5], in [6] and in [7] was “inactive” throughout. For the same molecule, the Potency result in assay [8], in assay [9], in assay [10] and in assay [11] was “inactive” each time. Also, in assay [2], the call was inactive.
For `Cc1cc(N)n(-c2ccccc2)n1`, the Potency result in assay [1], in [3], in assay [4], in assay [5], in assay [6] and in assay [7] was “inactive” throughout. For the same molecule, the Potency entry in assay [9] and in [10] was “inactive” each time. The call in [2] was inactive.
As to `Nc1nc(Cl)nc2c1ncn2[C@H]1C[C@H](O)[C@@H](CO)O1`, the Potency entry in assay [1], in assay [3], in [4], in assay [5], in assay [6] and in assay [8] was “inactive” in each case. Further, the Potency entry in [9] is “inactive”. Further, the molecule was called inactive in [2]. In addition, the Potency in [7] is 0.121 µM (active).
Regarding `Cc1c(Nc2ncccc2C(=O)O)cccc1C(F)(F)F`, in [2], the call was inactive. Also, the Potency entry in assay [3], in [5], in assay [6] and in assay [9] was “inactive” in each case. The Potency in assay [4] is 17.4 µM (active).
`Nc1ccccc1Nc1ccccc1`: the Potency entry in assay [1] and in [5] was “inactive” in each case. Further, the molecule was called inactive in [12]. Besides, the Potency in [8] was 54.6 µM (active).
For the molecule `c1ccc(CN(Cc2ccccc2)Cc2ccccc2)cc1`, the outcome in [2] and in assay [12] was inactive. Moreover, the Potency result in assay [13], in [3], in assay [4], in [5], in assay [6] and in assay [7] was “inactive” throughout. The Potency result in assay [8] and in assay [9] was “inactive” throughout.
Take `COC=O`: the activity change, negative = cytotoxicity in assay [2] is 0.256% [at 8.39 µM]; in assay [6] it was -19.2% [at 8.39 µM]. Further, the activation was 3.97% [at 8.36 µM] in assay [13] and -2.43% [at 8.39 µM] in assay [8]. The viability change, negative = cytotoxic in assay [3] was 0.652% [at 8.39 µM]; in [5], -8.98% [at 8.39 µM]; in assay [9], 0.435% [at 8.39 µM]. In addition, the activity change, negative = inhibition in assay [4] was -0.731% [at 10.5 µM]. Further, the activity, negative = inhibition in [7] was 0.829% [at 8.39 µM]; in [10] it was 9.85% [at 8.39 µM].
